Measurements as given in PubChem BioAssay (NCATS).
Results filed as inconclusive are left out. Where a call stands in place of a potency, no number is given. Active and inactive are the calls of the source. Calls follow the shape of the dose curve; as a rule, active = well fitted curve in the direction sought with a large enough effect; inconclusive = small, poorly fitted or top-dose-only effect, or another doubt; inactive = no such curve, though single readings can be large; an effect the other way counts as inactive or inconclusive.

How the values were obtained:
[1] = qHTS to identify inhibitors of the type 1 interferon - major histocompatibility complex class I in skeletal muscle: primary screen against the NCATS Pharmaceutical Collection (AID 1347407); conditions: human skeletal muscle cells, IFN-b-induced MHC-I HiBiT luminescence, 24 h; series mostly up to 45.9 µM;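 also: luminescence of HiBiT knocked into endogenous HLA-B as interferon-induced MHC class I level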; also: potency is read from the fitted curve at half-maximal effect
Summary of the method: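 Compounds […] were added to CRISPR-engineered HLA-B-HiBiT C25cl48 human myoblasts with 4.0 ng/ml IFN-beta. After 24 hrs at 37 C, cells were lysed and HiBiT luminescence measured.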

[2] = qHTS for inhibitors of adenylyl cyclases using a fission yeast platform: a pilot screen against the NCATS LOPAC library (AID 1347410); conditions: S. pombe CHP2027, fbp1-GFP fluorescence, 18 h, yeast expressing mammalian AC9 and human GNAS; series mostly up to 57.5 µM
Summary of the method: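 GFP from fbp1-GFP reporter, read by Acumen laser cytometry, indicates AC inhibition in fission yeast expressing AC9, GNAS and PDE4D2. Cells grown 18 h in the dark at 30C with compounds, final up to 57 uM.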

[3] = molecular target: Protein phosphatase 1D (Homo sapiens) (UniProt O15297); experiment: RapidFire Mass Spectrometry qHTS Assay for Modulators of WT P53-Induced Phosphatase 1 (WIP1) (AID 1347424); conditions: WIP1 dephosphorylation of phosphopeptide, RapidFire MS; series mostly up to 63 µM
Summary of the method: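 RapidFire MS readout of dephosphorylated VEPPL-S-QETFS product, with 1 uM isotope-labelled peptide standard. Reaction: 10 nM WIP1, 2 uM phosphopeptide substrate, 5 min, room temperature, after 1 h compound preincubation; stopped with 0.5% formic acid.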

[4] = qHTS to identify inhibitors of the type 1 interferon - major histocompatibility complex class I in skeletal muscle: primary screen against the NCATS Mechanism Interrogation Plate v5.0 (MIPE) Libary (AID 1347411); conditions: iHSKM cells + IFN-b, HiBiT-tagged MHC-I luminescence, 24 h; series mostly up to 45.8 µM; also: nearly all actives have a fitted effect of over 65% in size; also: potency is read from the fitted curve at half-maximal effect
Summary of the method: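 HLA-B HiBit myoblasts, dexamethasone-free medium + 4 ng/ml IFN-b, 24 h compound, 11-pt 1:3 from 46 uM final. Readout: Nano-Glo HiBiT lytic luminescence after 10 min lysis, RT.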

[5] = qHTS for activators of dead-cell proteases activity screened against the NCATS CANVASS Library (AID 1347392); conditions: HepG2 cytotoxicity, dead-cell protease luminescence, 5 h; series mostly up to 46.1 µM;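 also: luminescence from protease leaking out of membrane-damaged cells cleaving impermeant substrate; rising signal means more cytotoxicity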
From the text: Natural products and their derivatives continue to be wellsprings of nascent therapeutic potential. However, many laboratories have limited resources for biological evaluation, leaving their previously isolated or synthesized compounds largely or completely untested. To address this issue, the Canvass library of natural products was assembled (https://tripod.nih.gov/canvass), in collaboration with academic and industry researchers, for quantitative high-throughput screening (qHTS) across a diverse set of cell-based and biochemical assays. The pure (>85% purity by liquid chromatography/mass spectrometry [LC/MS]) Canvass library of 346 natural products were submitted by 45 academic laboratories and companies around the world. We collected pure natural products to circumvent deconvolution and structure elucidation due to time and resource limitations. The library was formatted into 1536-well plates and evaluated in 50 qHTS (in an 11-pnt concentration series) bioassays with broad scope of disease-relevant mechanisms. The resulting data set from 50 different assays was then systematically analyzed to identify overall trends and specific natural products with interesting biological activities. Reported herein are the results of each individual qHTS and their corresponding assay protocol. This cytotoxicity assay measures dead-cell protease activity (proteases are released from cells that have lost membrane integrity). A luminogenic cell-impermeant peptide substrate (AAF-aminoluciferin) is used to measure dead-cell protease activity. The amount of luminescence directly correlates with the percentage of cells undergoing cytotoxic stress. National Center for Advancing Translational Sciences (NCATS), Rockville, MD National Institute of Health (NIH), Bethesda, Maryland
Protease-screen assay protocol: 1. […] The luminescence readout was obtained using the ViewLux plate reader (PerkinElmer) using a clear emission filter, 2x binning, 1 sec exposure settings.

[6] = qHTS for inhibitors of ER calcium dysfunction: SERCaMP assay screened against the NCATS CANVASS Library (AID 1347393); conditions: SH-SY5Y GLuc-SERCaMP secretion, thapsigargin, luminescence; series mostly up to 76.6 µM; also: nearly all actives have a fitted effect of over 40% in size; also: potency is read from the fitted curve at half-maximal effect
Summary of the method: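 SH-SY5Y GLuc-SERCaMP, 1000 cells/well, 4 h attach; cpd 16 h, 37C/5% CO2; thapsigargin (added as 6x 600 nM) 4 h; coelenterazine; luminescence. Reduced reporter release = ER Ca stabilization.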

[7] = Vero-766 cells viability qHTS against the NCATS CANVASS Library: Counterscreen for Zika virus inhibition assay (AID 1347394); conditions: Vero 766 viability, CellTiter-Glo luminescence, 72 h; series mostly up to 46.1 µM; also: nearly all actives have a fitted effect of over 60% in size
Summary of the method: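 CellTiter Glo luminescence measured cytotoxicity after 72 h at 37C in uninfected Vero 766 cells, plated at 1000 cells/well. Compounds were applied in an 11-point series. Wells without cells defined 100% inhibition.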

[8] = qHTS for inhibitors of Wild type Zika virus screened against the NCATS CANVASS Library (AID 1347396); conditions: Vero cells, Zika virus CPE, CellTiter-Glo, 72 h; series mostly up to 45.9 µM;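 also: ATP luminescence of surviving cells so rescue from viral cell killing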
Summary of the method: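 Using ATP-based luminescence (CellTiter Glo), this screen scores rescue of Vero 766 cells from wild-type Zika killing at 72 h post-infection. Compounds are tested in a concentration series.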

[9] = Viability qHTS for inhibitors of the SERCaMP assay screened against the NCATS CANVASS Library (AID 1347400); conditions: SH-SY5Y SERCaMP cells viability, CellTiter-Glo, 48 h; series mostly up to 92.2 µM; also: nearly all actives have a fitted effect of over 70% in size
Summary of the method: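 CellTiter-Glo luminescence readout after 48 h compound exposure (11-pnt qHTS series) of SH-SY5Y-GLuc SERCaMP MJH297 cells seeded at 1000 cells/well; bortezomib positive control.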

[10] = Redox Reaction Profiling qHTS: Assay Interference Panel against the NCATS CANVASS Library (AID 1347401); conditions: resazurin-DTT redox cycling, fluorescence, 15 min; series mostly up to 57.1 µM; also: potency is read from the fitted curve at half-maximal effect
Summary of the method: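 Fluorescence read-out (525 nm excitation, 598 nm emission) at time zero and after 15 min in the dark tracked resorufin formation. Mix: 5 uM resazurin, 200 uM DTT, HEPES pH 7.3 buffer with NaCl.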

Chain of Protein phosphatase 1D (Homo sapiens) (O15297 whole entry, looked up): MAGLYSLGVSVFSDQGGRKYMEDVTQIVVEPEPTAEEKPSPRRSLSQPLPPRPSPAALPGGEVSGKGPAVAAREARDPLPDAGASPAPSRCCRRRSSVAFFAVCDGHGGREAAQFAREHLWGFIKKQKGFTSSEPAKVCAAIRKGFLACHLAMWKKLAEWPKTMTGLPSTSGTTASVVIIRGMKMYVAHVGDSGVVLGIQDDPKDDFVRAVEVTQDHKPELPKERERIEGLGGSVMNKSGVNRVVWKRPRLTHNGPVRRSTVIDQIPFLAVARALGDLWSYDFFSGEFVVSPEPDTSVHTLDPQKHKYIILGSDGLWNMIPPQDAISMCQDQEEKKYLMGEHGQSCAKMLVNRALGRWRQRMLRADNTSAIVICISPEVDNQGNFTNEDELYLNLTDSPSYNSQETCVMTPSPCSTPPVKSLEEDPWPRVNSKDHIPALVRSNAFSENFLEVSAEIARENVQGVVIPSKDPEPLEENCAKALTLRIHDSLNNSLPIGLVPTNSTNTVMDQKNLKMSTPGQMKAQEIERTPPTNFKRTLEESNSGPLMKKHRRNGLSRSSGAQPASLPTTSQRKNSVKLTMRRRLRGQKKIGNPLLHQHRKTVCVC

Q: Which results are given for CN(C)CCC(c1ccccc1)c1ccccn1 (stereo not given)?
A: Potency [1]: inactive; outcome [2]: inactive; outcome [3]: inactive

Q: With O=C(CCCCCCC(=O)Nc1ccccc1)NO as the compound, how does the Potency [1] read?
A: 4.19 µM (active)

Q: And the Potency [4]?
A: 1.47 µM (active)

Q: What about the outcome [3] of the same compound?
A: inactive

Q: Which Potency [1] does the source give for O=C(NCCN1CCOCC1)c1ccc(Cl)cc1 here?
A: inactive

Q: And the outcome [2]?
A: inactive

Q: What about the outcome [3] of the same compound?
A: inactive

Q: With CC(=O)CCCCn1c(=O)c2c(ncn2C)n(C)c1=O as the compound, how does the Potency [1] read?
A: inactive

Q: And the outcome [2]?
A: inactive

Q: And the outcome [3]?
A: inactive

Q: For O=C(O)Cc1cccc2ccccc12, which Potency [1] is on record?
A: inactive

Q: What about the outcome [3] of the same compound?
A: inactive

Q: What does the source list for O=C(O)CCc1nc(-c2ccccc2)c(-c2ccccc2)o1?
A: Potency [1]: inactive; outcome [2]: inactive; outcome [3]: inactive

Q: What does the source list for CC(C)NCC(O)COc1cccc2[nH]ccc12 (stereo not given)?
A: Potency [1]: inactive; outcome [2]: inactive; outcome [3]: inactive

Q: What does the source list for NCCS?
A: Potency [1]: inactive; outcome [2]: inactive; outcome [3]: inactive

Q: With Cc1cccc(C)c1OCC(C)N (stereo not given) as the compound, how does the Potency [1] read?
A: inactive

Q: What about the outcome [2] of the same compound?
A: inactive

Q: What about the outcome [3] of the same compound?
A: inactive

Q: For CCN1CCC[C@H]1CNC(=O)c1cc(S(N)(=O)=O)ccc1OC, which Potency [1] is on record?
A: inactive

Q: And the outcome [2]?
A: inactive

Q: What about the outcome [3] of the same compound?
A: inactive

Q: For N#C[C@H]1C[C@H]2C[C@@H]2N1C(=O)[C@@H](N)C12CC3CC(CC(O)(C3)C1)C2, which Potency [1] is on record?
A: inactive

Q: And the outcome [3]?
A: inactive

Q: With Clc1ccc(Cn2c(CN3CCCC3)nc3ccccc32)cc1 as the compound, how does the Potency [1] read?
A: inactive

Q: What about the outcome [2] of the same compound?
A: inactive

Q: And the Potency [4]?
A: inactive

Q: What about the outcome [3] of the same compound?
A: inactive

Q: Which results are given for O=c1cc(-c2ccccc2)oc2cc(O)c(O)c(O)c12?
A: outcome [5]: inactive; Potency [6]: inactive; outcome [7]: inactive; outcome [8]: inactive; outcome [9]: inactive; Potency [10]: inactive

Q: With COC(=O)[C@@H]1[C@H]2C[C@H]3c4[nH]c5ccccc5c4CCN3C[C@@H]2CC[C@@H]1O as the compound, how does the outcome [5] read?
A: inactive

Q: What about the Potency [6] of the same compound?
A: 30.5 µM (active)

Q: What about the outcome [7] of the same compound?
A: inactive

Q: What about the outcome [8] of the same compound?
A: inactive

Q: What about the outcome [9] of the same compound?
A: inactive

Q: And the Potency [10]?
A: inactive

Q: What about the Potency [1] of the same compound?
A: inactive

Q: What about the outcome [2] of the same compound?
A: inactive

Q: And the Potency [4]?
A: inactive

Q: What about the outcome [3] of the same compound?
A: inactive

Q: Which Potency [1] does the source give for CN(C)c1cc(NC(=O)CNC(C)(C)C)c(O)c2c1C[C@@H]1C[C@H]3[C@H](N(C)C)C(=O)C(C(N)=O)=C(O)[C@@]3(O)C(=O)C1=C2O here?
A: inactive

Q: With C[N+](C)(C)CCCCCC[N+](C)(C)C as the compound, how does the Potency [1] read?
A: inactive

Q: What about the outcome [2] of the same compound?
A: inactive

Q: And the outcome [3]?
A: inactive

Q: With COc1ccc2cccc(CCNC(C)=O)c2c1 as the compound, how does the Potency [1] read?
A: inactive

Q: What about the Potency [4] of the same compound?
A: inactive

Q: And the outcome [3]?
A: inactive

Q: What does the source list for CCN(CC)C(=O)c1ccc(O)c(OC)c1?
A: Potency [1]: inactive; outcome [2]: inactive; outcome [3]: inactive

Q: With COc1cc2ncnc(Nc3ccc(F)c(Cl)c3)c2cc1OCCCN1CCOCC1 as the compound, how does the Potency [1] read?
A: inactive

Q: And the Potency [4]?
A: inactive

Q: And the outcome [3]?
A: inactive

Q: What does the source list for CCn1cc(C(=O)O)c(=O)c2ccc(C)nc21?
A: Potency [1]: inactive; outcome [2]: inactive; outcome [3]: inactive

Q: Which Potency [1] does the source give for CC[C@]1(O)C[C@@H]2CN(CCc3c([nH]c4ccccc34)[C@@](C(=O)OC)(c3cc4c(cc3OC)N(C)[C@H]3[C@@](O)(C(=O)OC)[C@H](OC(C)=O)[C@]5(CC)C=CCN6CC[C@]43[C@@H]65)C2)C1 here?
A: inactive

Q: What about the outcome [3] of the same compound?
A: inactive

Q: What does the source list for CC(=O)O[C@]1(C(C)=O)CC[C@H]2[C@@H]3C=C(Cl)C4=CC(=O)[C@@H]5C[C@@H]5[C@]4(C)[C@H]3CC[C@@]21C?
A: Potency [1]: inactive; outcome [2]: inactive; Potency [4]: inactive

Q: Which outcome [5] does the source give for O=C(O)C(O)Cc1ccc(O)c(O)c1 (stereo not given) here?
A: inactive

Q: And the outcome [7]?
A: inactive

Q: And the outcome [8]?
A: inactive

Q: And the outcome [9]?
A: inactive

Q: What about the Potency [10] of the same compound?
A: 15.2 µM (active)

Q: What about the Potency [4] of the same compound?
A: inactive

Q: For C[N+](C)(C)CC(=O)O, which Potency [1] is on record?
A: inactive

Q: And the Potency [4]?
A: inactive

Q: What about the outcome [3] of the same compound?
A: inactive

Q: Which Potency [1] does the source give for CCN(CC)CCOC(=O)c1ccc(N)cc1 here?
A: inactive

Q: What about the outcome [2] of the same compound?
A: inactive

Q: What about the outcome [3] of the same compound?
A: inactive

Q: With CC(=O)N[C@@H](CS)C(=O)O as the compound, how does the Potency [1] read?
A: inactive

Q: What about the outcome [2] of the same compound?
A: inactive

Q: What about the outcome [3] of the same compound?
A: inactive

Q: Which results are given for O=C(O)c1cc(-c2ccccc2)nc2ccccc12?
A: Potency [1]: inactive; outcome [3]: inactive

Q: Which results are given for CC1=C(/C=C/C(C)=C/C=C/C(C)=C/C(=O)Nc2ccc(O)cc2)C(C)(C)CCC1?
A: Potency [1]: inactive; outcome [2]: inactive

Q: What does the source list for COc1ccccc1N1CCN(CCCNc2cc(=O)n(C)c(=O)n2C)CC1?
A: Potency [1]: inactive; outcome [2]: inactive; outcome [3]: inactive

Q: For COC[C@@H](c1ccc(C(F)(F)F)cc1)N1CCN(C2(C)CCN(C(=O)c3c(C)ncnc3C)CC2)C[C@H]1C, which Potency [1] is on record?
A: inactive

Q: What about the outcome [3] of the same compound?
A: inactive

Q: Which Potency [1] does the source give for CC(=O)c1ccc(S(=O)(=O)NC(=O)NC2CCCCC2)cc1 here?
A: inactive

Q: And the outcome [2]?
A: inactive

Q: And the outcome [3]?
A: inactive

Q: For O=C1NC(=O)C(c2ccccc2)(c2ccccc2)N1, which Potency [1] is on record?
A: inactive

Q: What about the outcome [2] of the same compound?
A: inactive

Q: And the outcome [3]?
A: inactive

Q: With O=C1NCC2(CCN(CCc3ccccc3)CC2)O1 as the compound, how does the Potency [1] read?
A: inactive

Q: And the outcome [2]?
A: inactive

Q: And the outcome [3]?
A: inactive
